From PubChem BioAssay AID2284078 (EPA ToxCast)
Active and inactive are the calls of the source. Rule for the calls: active = hit-call score of the fitted dose curve at least 0.9, where 1 is the maximum; inactive = score below 0.9.

What follows are molecules tested against human CHK1 (CHEK1) CAMK Kinase, CHEK1 (gene 1111) (UniProt O14757) (assay: ERF_TW_ENZ_hCHK1: Eurofins (ERF) Enzymatic Radiometric [10 uM ATP] KinaseProfiler LeadHunter Assay for human CHK1 (CHEK1) CAMK Kinase).
Procedure: ERF_TW_ENZ_hCHK1 is a biochemical, single-readout assay that uses extracted gene-proteins in a cell-free assay. Measurements were taken 0.5 hour after chemical dosing in a 96-well plate. See CHK1 Human CAMK Kinase Enzymatic Radiometric Assay [10 uM ATP], Panlabs.ERF_TW_ENZ_hCHK1 is an assay component calculated from the ERF_TW_ENZ_hCHK1 assay. It is designed to measure enzyme activity using a type of enzyme reporter as detected by scintillation counting with radiometry technology.Data from the assay component ERF_TW_ENZ_hCHK1 was analyzed at the assay endpoint, ERF_TW_ENZ_hCHK1, in the positive analysis fitting direction relative to DMSO as the negative control and baseline of activity. Using a type of enzyme reporter, loss-of-signal activity can be used to understand changes in enzymatic activity as they relate to gene CHEK1. To generalize the intended target to other relatable targets, this assay endpoint is annotated to the kinase intended target family, where the subfamily is serine/threonine kinase.
CHK1 (h) is incubated with 8 mM MOPS pH 7.0, 0.2 mM EDTA, 200 uM […], 10 mM MgAcetate and [gamma-33P]-ATP (specific activity and concentration as required). The reaction is initiated by the addition of the Mg/ATP mix. After incubation for 40 minutes at room temperature, the reaction is stopped by the addition of phosphoric acid to a concentration of 0.5%. An aliquot of the reaction is then spotted onto a filter and washed four times for 4 minutes in 0.425% phosphoric acid and once in methanol prior to drying and scintillation counting. Test Sample Requirements: Compound should be supplied in 100%DMSO. We require a stock solution at a concentration of at least 50x higher than the Final Assay Concentration of your cpd. A 10mM stock is also acceptable. When ordering fewer than 60 kinase assays, we need 120uL of 50x concentrated stock. For more than 60 assays, we need 420uL of 50xcc stock. Please apply the conversion if you provide 10mM stock solution or compounds in powder form (pre-weighed is required). From 50 cpds supplied as solids, the TAT will be extended.

human CHK1 (CHEK1) CAMK Kinase, CHEK1 (gene 1111), sequence (O14757 whole entry, looked up): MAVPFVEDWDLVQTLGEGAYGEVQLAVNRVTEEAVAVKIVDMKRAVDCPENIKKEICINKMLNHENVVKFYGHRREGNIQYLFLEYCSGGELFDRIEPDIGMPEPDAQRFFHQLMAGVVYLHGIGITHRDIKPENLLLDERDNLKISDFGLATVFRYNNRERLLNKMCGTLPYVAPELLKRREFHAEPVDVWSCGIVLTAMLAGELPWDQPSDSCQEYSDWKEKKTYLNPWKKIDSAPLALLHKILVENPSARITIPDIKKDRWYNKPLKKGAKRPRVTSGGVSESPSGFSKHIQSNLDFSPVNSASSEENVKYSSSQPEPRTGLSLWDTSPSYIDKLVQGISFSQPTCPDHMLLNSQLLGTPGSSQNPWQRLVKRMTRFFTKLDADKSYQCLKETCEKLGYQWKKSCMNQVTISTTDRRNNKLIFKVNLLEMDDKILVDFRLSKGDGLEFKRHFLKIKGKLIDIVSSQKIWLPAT

Row | SMILES | outcome | AC50
1 | COc1cc(CCC(=O)CC(=O)CCc2ccc(O)c(OC)c2)ccc1O | inactive | 
2 | O=C(/C=C/c1ccc(O)cc1)CC(=O)/C=C/c1ccc(O)cc1 |  | 2.95 µM (active)
3 | COc1cc(/C=C/C(=O)CC(=O)/C=C/c2ccc(O)c(OC)c2)ccc1O |  | 2.59 µM (active)
